Screens as filed in PubChem BioAssay.
TcdB GH inh: blocks C. difficile toxin B glycohydrolase activity | TcdB glycohydrolase enzymatic assay, plate reader | inhibition, % at 9.99 µM | 350,000 compounds, 0.24% hits; in the data active = inhibition above about 10%
Y pestis TopoI: blocks Yersinia pestis topoisomerase I activity; 360,000 compounds, 0.064% hits; activity, % at 10 µM; Y. pestis Topo-I cleavage product accumulation, plate reader; AID 504884; in the data active = activity above about 50%, passing the limit was not always enough
UGM FP inh: inhibitors of M. tuberculosis UDP-galactopyranose mutase; inhibition, % at 10 µM; 320,000 compounds, 0.06% hits; purified UGM, fluorescence polarization probe displacement; P9WIQ1; in the data active = inhibition above about 10%, passing the limit was not always enough
PrP 5UTR inh: inhibition of PrP 5' UTR reporter expression; cell-based PrP 5' UTR mRNA reporter, plate reader; inhibition, % (concentration not given with the values); 340,000 compounds, 0.35% hits; in the data active = inhibition above about 52%
Vc quorum ag-1: induces V. cholerae light production without autoinducers; V. cholerae BH1578 lux reporter, luminescence, 6 h; activation, % at 18.7 µM; 350,000 compounds, 0.16% hits; in the data active = activation mostly above about 9.7%, no sharp cut-off
Vc quorum ag-2: inducers of V. cholerae quorum light production without autoinducers. shares compounds with Vc quorum ag-1. V. cholerae BH1578 lux reporter, luminescence, 6 h. 620 tested, under 10 active. AID 602243. activation, % at 50 µM; call rule not given here
HeLa 24h tox: kills HeLa cells within 24 hours. shares compounds with Vc quorum ag-1. HeLa viability, CellTiter-Glo ATP luminescence. activity change, negative = cytotoxicity, % at 35 µM. 25 tested, under 10 active. AID 624140;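 active = signal drop with fitted half-maximal concentration at or below twice the highest valid dose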
Numbers stand for hits; . = inactive; / = not tested or not shown. Rows were chosen to be rich in hits. Some 0.65% of all compounds tested hit in one or more screens of this group.

SMILES	TcdB GH inh	Y pestis TopoI	UGM FP inh	PrP 5UTR inh	Vc quorum ag-1	Vc quorum ag-2	others
C[C@@H]1CN([C@@H](C)CO)C(=O)Cc2cc(NS(=O)(=O)c3ccc(Cl)cc3)ccc2O[C@@H]1CN(C)Cc1ccncc1	.	/	/	/	/	/
Cc1cc(C)cc(OC(=O)c2cccnc2)c1	.	.	.	.	32.2	.
O=C(C[C@H]1CC[C@@H]2[C@H](COC[C@H](O)CN2Cc2ccc(C(F)(F)F)cc2)O1)N1CCc2ccccc2C1	.	/	/	/	/	/
COc1cccc(Nc2nc(NCCO)c3ccccc3n2)c1	/	.	.	.	40.0	.
CO[C@@H]1CN(C)C(=O)c2cc(NS(=O)(=O)c3ccccc3C)ccc2OC[C@@H](C)NC[C@@H]1C	.	/	/	/	/	/
Cc1ccc(NS(=O)(=O)c2cccc3cccnc23)cc1Cl	.	.	.	.	.	/
COc1ccc(CC(=O)N2CCC(Nc3nc4ccccc4n3Cc3ccc(F)cc3)CC2)cc1	/	.	.	.	15.4	.
Cc1ccc(S(=O)(=O)N2CCN(C(=O)COC(=O)/C=C/c3ccc(F)cc3)CC2)c(C)c1	.	.	.	.	.	.
COC(=O)[C@H]1[C@H](CO)[C@H]2Cn3c(ccc(C4=CCCCC4)c3=O)[C@H]2N1Cc1cccnc1	.	/	/	/	/	/
COCC(=O)N1C[C@H]2[C@@H](c3ccccc31)[C@H](CO)N2Cc1ccccc1F	.	/	/	/	/	/
CC(C)(C)c1nc(N2CCN(C(=O)c3ccco3)CC2)c2nnn(Cc3ccccc3)c2n1	/	.	.	.	16.7	.
CCOC(=O)c1ccccc1NC(=O)C1=COCCO1	.	.	.	.	.	/
CS(=O)(=O)N1CC2(C1)[C@@H](c1ccccc1)[C@H](CO)N2C(=O)C1CCC1	.	/	/	/	/	/
COCCNC(=S)N(CCCO)Cc1cc2cc3c(cc2[nH]c1=O)OCCO3	.	.	.	.	389.4	.
O=C1CC(c2ccccc2)C(C(=O)O)N1 (stereo not given)	.	.	.	.	.	/
Cc1noc(C)c1NC(=O)Nc1ccc2c(c1)C(=O)N([C@H](C)CO)C[C@H](C)[C@H](CN(C)C(=O)c1ccccc1)OCCCC[C@H](C)O2	.	/	/	/	/	/
CCCCNC(=O)CCC(=O)Nc1ccc2nc(N3CCC(C)CC3)cc(C)c2c1	.	.	.	.	.	/
O=C(c1cccc(F)c1)N1C[C@@H]2[C@H](c3ccccc31)[C@H](CO)N2C(=O)c1ccccn1	.	/	/	/	/	/
Cc1ccccc1CC(=O)N1CCOCC1	.	.	.	.	.	/
Cc1cccc(N2CCN(C(=O)Cn3cccc3C(=O)c3ccccc3)CC2)c1C	/	.	.	.	.	.
C[C@@H]1CN([C@H](C)CO)C(=O)c2cc(NC(=O)CCC(F)(F)F)ccc2O[C@@H](C)CCCCO[C@@H]1CN(C)Cc1ccc(C(F)(F)F)cc1	.	/	/	/	/	/
CCOc1ccc(N2CC(C(=O)NC(C)C)CC2=O)cc1 (stereo not given)	/	.	.	.	.	/
CC1(C)Nc2ccc(O)cc2-c2c1ssc2=S	/	.	.	.	.	.
CCN1[C@@H]2Cn3c(ccc(-c4ccc(F)cc4)c3=O)[C@H]1[C@@H](C(=O)Nc1ccccc1)[C@@H]2CO	.	/	/	/	/	/
C[C@@H]1CN([C@H](C)CO)C(=O)c2cc(C#C[C@@H](C)O)cnc2O[C@H]1CN(C)C(=O)CC1CC1	.	/	/	/	/	/
SMILES	TcdB GH inh	Y pestis TopoI	UGM FP inh	PrP 5UTR inh	Vc quorum ag-1	Vc quorum ag-2	others
O=C(Cc1ccc(-c2ccccc2)cc1)NC1CCCC1	.	.	.	.	/	/	HeLa 24h tox=.
COC(=O)c1ccc(-c2nc3cc(Cl)c(N)cc3s2)cc1	/	.	.	.	25.0	.
CC(=O)Nc1nonc1NC(C)=O	/	.	.	.	25.8	.
Cn1cnnc1SCCOc1ccc(Cl)cc1	.	.	.	.	132.1	.
O=C(C[C@@H]1C=C[C@@H](NC(=O)CN2CCOCC2)[C@@H](CO)O1)NC1CCC1	.	/	/	/	/	/
O=S(=O)(c1cccs1)N1CCCCN2[C@H](C1)[C@@H](c1ccc(Br)cc1)[C@@H]2CO	.	/	/	/	/	/
C/C=C/c1ccc([C@@H]2[C@H](C#N)N(C(=O)NC3CCCC3)[C@H]2CO)cc1	.	/	/	/	/	/
Cc1cccc(-c2cc3nc4c(c(N5CCOCC5)n3n2)CCCC4)c1	.	.	.	.	.	/
C[C@@H]1CCCCO[C@H](CN(C)C)[C@H](C)CN([C@H](C)CO)C(=O)c2cc(NS(=O)(=O)c3ccc(F)cc3)ccc2O1	.	/	/	/	/	/
O=C(c1cc(-c2ccc3c(c2)OCO3)on1)N1CCN(c2ccc(F)cc2)CC1	/	.	/	/	.	.
O=C(Cn1cccc1C(=O)c1ccccc1)NCCN1CCCCCC1	/	.	.	.	.	.
COC(=O)n1c(=O)oc2ccccc21	/	.	.	.	.	/
Cc1ccc(S(=O)(=O)N[C@@H]2C=C[C@H](CC(=O)N3CCN(c4ccccc4)CC3)O[C@H]2CO)cc1	.	/	/	/	/	/
CO[C@@H]1CC[C@H]2CCN(C)C(=O)C[C@@H](c3ccccc3)CN(C)C(=O)c3cccc(C#N)c3OC[C@@H]1O2	.	/	/	/	/	/
C=CCCC1(CC)C(=O)NC(=S)NC1=O	.	.	/	.	.	/
C=CCNc1nc(Cl)nc(NCc2ccco2)n1	.	.	.	.	.	/
CC(C)NC(=O)N(C)C[C@@H]1OCCCC[C@H](C)Oc2ccc(NS(=O)(=O)c3ccc(F)cc3)cc2C(=O)N([C@@H](C)CO)C[C@@H]1C	.	/	/	/	/	/
CCOC(=O)c1ccccc1NC(=O)COC(=O)C1=COCCO1	/	.	.	.	.	.
COc1ccc(C(=O)COC(=O)c2cccc(-n3cnnn3)c2)c(OC)c1	.	.	.	.	.	.
CO[C@H]1CC[C@@H]2CCOc3c(C#N)cccc3C(=O)N(C)[C@H](C)C(=O)N(C)C[C@H]1O2	.	/	/	/	/	/
COc1ccc(C2C(C(=O)N3CCCCC3)c3ccccc3C(=O)N2C)cc1 (stereo not given)	/	.	.	.	.	/
CCn1nnnc1NCc1ccc(N2CCCC2)cc1	/	.	.	.	/	.	HeLa 24h tox=.
Cc1noc(C)c1NC(=O)N(C)C[C@H]1Oc2ccc(N(C)C)cc2CC(=O)N([C@@H](C)CO)C[C@H]1C	.	/	/	/	/	/
CCCOC(=O)c1ccc(Oc2c(-c3ccc(O)cc3O)n[nH]c2C)cc1	/	.	.	.	/	/
CCn1nnnc1NCc1ccc(SC)cc1	.	.	.	.	/	.
SMILES	TcdB GH inh	Y pestis TopoI	UGM FP inh	PrP 5UTR inh	Vc quorum ag-1	Vc quorum ag-2	others
Cc1ccc(S(=O)(=O)N[C@@H]2CC[C@@H](CCn3cc(C4CCCCC4)nn3)O[C@H]2CO)cc1	.	/	/	/	/	/
C[C@H](CO)N1C[C@H](C)[C@H](CN(C)C(=O)C2CCOCC2)Oc2cc(C3=CCCC3)ccc2S1(=O)=O	.	/	/	/	/	/
COc1ccc(S(=O)(=O)Nc2cccc(S(=O)(=O)N3CCCC3)c2)cc1OC	.	.	.	.	.	.
COc1ccc(OCCc2nnc(N)s2)cc1	/	.	.	.	.	/
CCCN1C[C@H](C)[C@H](OC)CN(C)C(=O)c2cc(NC(=O)NC3CCCCC3)ccc2OC[C@@H]1C	.	/	/	/	/	/
CC(C)NC(=O)c1ccc(-c2cccc(C(F)(F)F)c2)o1	/	.	.	.	33.3	.
